Screens as filed in PubChem BioAssay.
Rv3671c protease = Rv3671c (M. tuberculosis) protease inhibition. actives 0.048% (n = 320,000). inhibition, % at 5.96 µM. AID 2606; in the data active means inhibition above about 38%;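 further: extracellular domain of Rv3671c used as enzyme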
Target sequence (P9WHR9 whole entry, looked up, the tested form may be a part): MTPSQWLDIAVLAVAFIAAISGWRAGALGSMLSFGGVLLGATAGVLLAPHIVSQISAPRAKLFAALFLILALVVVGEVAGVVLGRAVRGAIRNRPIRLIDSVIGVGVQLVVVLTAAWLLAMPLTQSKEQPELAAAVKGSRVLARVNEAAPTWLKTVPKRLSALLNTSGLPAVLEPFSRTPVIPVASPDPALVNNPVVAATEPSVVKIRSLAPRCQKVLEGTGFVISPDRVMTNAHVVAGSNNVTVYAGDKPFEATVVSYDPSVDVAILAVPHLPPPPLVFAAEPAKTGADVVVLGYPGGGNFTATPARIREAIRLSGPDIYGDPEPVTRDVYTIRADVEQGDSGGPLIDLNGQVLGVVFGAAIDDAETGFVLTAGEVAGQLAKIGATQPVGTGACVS
GDH-TPI counter = inhibits GDH-TPI coupling enzymes, artifact for Mtb FBA screen | GDH-TPI coupled enzyme counterscreen, NADH absorbance | inhibition, % at 4.8 µM | actives 1.2% (n = 360,000); in the data active means inhibition above about 30%
Mtb FBA inh = inhibitors of M. tuberculosis fructose-bisphosphate aldolase; P9WQA3; purified M. tuberculosis FBA, fluorescence read-out; inhibition, % at 1 µM; actives 2.3% (n = 360,000); in the data active means inhibition above about 27%
Target sequence (P9WQA3 whole entry, looked up): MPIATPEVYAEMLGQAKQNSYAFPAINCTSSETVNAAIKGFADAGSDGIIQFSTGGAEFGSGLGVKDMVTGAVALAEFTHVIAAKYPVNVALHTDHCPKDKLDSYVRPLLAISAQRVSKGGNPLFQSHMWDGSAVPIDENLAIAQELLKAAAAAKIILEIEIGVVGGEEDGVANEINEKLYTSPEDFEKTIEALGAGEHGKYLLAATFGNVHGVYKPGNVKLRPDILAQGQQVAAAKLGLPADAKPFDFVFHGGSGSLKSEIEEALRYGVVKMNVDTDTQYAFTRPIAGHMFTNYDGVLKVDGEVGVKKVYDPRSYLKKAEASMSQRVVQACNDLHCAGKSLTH
FadD28 FP inh = blocks FadD28 binding to the bisubstrate probe. fluorescence polarization. inhibition, % at 12.5 µM. actives 0.22% (n = 360,000). AID 588549; in the data active means inhibition above about 8.5%, passing the limit was not always enough
BioA inh = blocks M. tuberculosis BioA enzyme activity; purified M. tuberculosis BioA enzyme, plate reader; actives 0.096% (n = 360,000); inhibition, % at 9.99 µM; AID 602481; in the data active means inhibition above about 40%
Each line names hits and unclear results; the compound was inactive in the other large screens. The list is not random: actives were taken first. Their share in the collection is about 3%.

COc1ccc2cc3cc(C(=O)NCCN4CCc5ccccc5C4)oc3nc2c1	GDH-TPI counter 38, Mtb FBA inh 188
Fc1ccc(N2N=C(c3cccs3)CC2c2ccccc2)cc1 (stereo unspecified)	none (no result: BioA inh)
CCCCC1(C)OC(=O)C(=Cc2c[nH]c3ccccc23)C(=O)O1 (stereo unspecified)	none (no result: BioA inh)
CO[C@@H]1CN(C)C(=O)c2cc(NC(=O)NC(C)C)ccc2OC[C@H](C)N(Cc2cncnc2)C[C@@H]1C	none (no result: Rv3671c protease, GDH-TPI counter, Mtb FBA inh, FadD28 FP inh)
COc1cc2oc3cc(C)oc(=O)c3c2cc1OC	Mtb FBA inh 142 (no result: BioA inh)
C[C@@H]1CN([C@H](C)CO)C(=O)c2cc(NC(=O)Nc3cccc4ccccc34)ccc2O[C@@H](C)CCCCO[C@@H]1CN(C)S(=O)(=O)c1ccc(F)cc1	none (no result: Rv3671c protease, GDH-TPI counter, Mtb FBA inh, FadD28 FP inh)
CCS(=O)(=O)NCC[C@@H]1CC[C@@H](NC(=O)C2CCOCC2)[C@@H](CO)O1	none (no result: Rv3671c protease, GDH-TPI counter, Mtb FBA inh, FadD28 FP inh)
COc1ccccc1C(=O)Nc1nnc(-c2ccco2)s1	GDH-TPI counter 33
CC(C)(C)C(=O)Nc1ccc(S(=O)(=O)N2CCCC2)cc1	Mtb FBA inh 182
COc1cc(/C=N/NC2=NS(=O)(=O)c3ccccc32)ccc1OC(C)=O	GDH-TPI counter 34.0
CCCC(=O)Nc1ccc2c(c1)C(=O)N(C)[C@H]1CC[C@@H](CC(=O)Nc3cn(C)nc3C)O[C@@H]1CO2	none (no result: Rv3671c protease, GDH-TPI counter, Mtb FBA inh, FadD28 FP inh)
COc1ccc(/C=C(/NC(=O)c2ccc([N+](=O)[O-])cc2)C(=O)NCCCN(C)C)cc1	none (no result: BioA inh)
CCOc1ccc2nc(NCCCNC(=O)c3cc(OC)c(OC)c(OC)c3)c(C#N)cc2c1	none
COCCNC(=O)/C(C#N)=C/c1cccs1	GDH-TPI counter 47.6
CO[C@H]1C=CO[C@@]2(C)Oc3c(C)c(O)c4c(O)c(c(C=NN5CCN(C)CC5)c(O)c4c3C2=O)NC(=O)C(C)=CC=C[C@H](C)[C@H](O)[C@@H](C)[C@@H](O)[C@@H](C)[C@H](OC(C)=O)[C@@H]1C	GDH-TPI counter 40.1
CC(=O)C1=C(O)C(=O)N(Cc2ccccc2)C1c1cccs1 (stereo unspecified)	GDH-TPI counter 31.3
CO[C@H]1CN(C)C(=O)c2cc(NC(=O)Nc3ccccc3F)ccc2OC[C@H](C)N(C(C)=O)C[C@H]1C	none (no result: Rv3671c protease, GDH-TPI counter, Mtb FBA inh, FadD28 FP inh)
CN(C)c1ccc(C(O)Cc2nc3ccccc3n2C)cc1 (stereo unspecified)	none
Cc1noc(C)c1NC(=O)Nc1ccc2c(c1)C(=O)N([C@@H](C)CO)C[C@H](C)[C@@H](CN(C)Cc1ccccc1)O2	none (no result: Rv3671c protease, GDH-TPI counter, Mtb FBA inh, FadD28 FP inh)
COc1ccc(CN(C)C[C@H]2Oc3ccc(NS(=O)(=O)c4c(C)noc4C)cc3C(=O)N([C@H](C)CO)C[C@@H]2C)cc1	none (no result: Rv3671c protease, GDH-TPI counter, Mtb FBA inh, FadD28 FP inh)
C[C@H](CO)N1C[C@H](C)[C@H](CN(C)S(=O)(=O)c2ccc(-c3ccccc3)cc2)OCc2cn(nn2)CCCC1=O	none (no result: Rv3671c protease, GDH-TPI counter, Mtb FBA inh, FadD28 FP inh)
CCC(=O)N(C)C[C@@H]1Oc2ncc(-c3ccc(C(=O)N(C)C)cc3)cc2C(=O)N([C@@H](C)CO)C[C@H]1C	none (no result: Rv3671c protease, GDH-TPI counter, Mtb FBA inh, FadD28 FP inh)
CCOc1cc(/C=C2/SC(=S)N(CC(=O)O)C2=O)ccc1OC(=O)c1cccs1	GDH-TPI counter 40.7
CC[C@]12c3[nH]c4cc(-c5ccco5)ccc4c3CCN1C(=O)[C@@H](CC(=O)NC/C=C(\C)CCC=C(C)C)C[C@@H]2C(=O)N1CCN(C(=O)C2CC2)CC1	none (no result: Rv3671c protease)
COC(=O)/C=C/C1=CN(Cc2ccccc2)CCC1=O	GDH-TPI counter 61
COc1ccccc1C#Cc1ccc2c(c1)O[C@H](CN(C)Cc1ccccc1)[C@H](C)CN([C@@H](C)CO)S2(=O)=O	none (no result: Rv3671c protease, GDH-TPI counter, Mtb FBA inh, FadD28 FP inh)
CC(=O)NC(CSC(CC(=O)c1ccco1)c1ccc(C)cc1)C(=O)O (stereo unspecified)	GDH-TPI counter 31 (no result: BioA inh)
CN1C(=O)c2cc(NC(=O)c3ccc(F)cc3)ccc2OC[C@@H]2O[C@@H](CC(=O)NCC3CCCCC3)CC[C@H]21	none (no result: Rv3671c protease, GDH-TPI counter, Mtb FBA inh, FadD28 FP inh)
Cc1noc(C)c1NC(=O)N(C)C[C@@H]1Oc2ccc(NC(=O)Nc3ccc(C(F)(F)F)cc3)cc2CC(=O)N([C@@H](C)CO)C[C@H]1C	none (no result: Rv3671c protease, GDH-TPI counter, Mtb FBA inh, FadD28 FP inh)
COc1ccccc1N1CCN(C(=O)/C=C/c2c(Cl)nc3ccccn23)CC1	GDH-TPI counter 47 (no result: BioA inh)
Cc1cccc(NC(=O)CCCCCN2C(=O)[C@@H]3Cc4ccccc4CN3C2=O)c1	none (no result: BioA inh)
C[C@@H]1CN([C@H](C)CO)C(=O)c2cc(NC(=O)c3ccccc3)ccc2O[C@@H](C)CCCCO[C@H]1CN(C)C(=O)Nc1ccccc1	none (no result: Rv3671c protease, GDH-TPI counter, Mtb FBA inh, FadD28 FP inh)
COCC(=O)N1C[C@@H](C)[C@@H](OC)CN(C)C(=O)c2cc(NC(=O)Nc3cccc(F)c3)ccc2OC[C@H]1C	none (no result: Rv3671c protease, GDH-TPI counter, Mtb FBA inh, FadD28 FP inh)
Cc1ccc2c(c1)C1C=CCC1C(C(=O)O)N2 (stereo unspecified)	none (no result: GDH-TPI counter, Mtb FBA inh, FadD28 FP inh, BioA inh)
COc1cccc(NC(=O)Nc2ccc3c(c2)C(=O)N(C)C[C@@H](OC)[C@@H](C)CN(CC2CC2)[C@H](C)CO3)c1	none (no result: Rv3671c protease, GDH-TPI counter, Mtb FBA inh, FadD28 FP inh)
O=[N+]([O-])c1cccc(/C=N/n2c(C3CCCCC3)n[nH]c2=S)c1	FadD28 FP inh 18 (no result: BioA inh)
Fc1ccc(-c2ccc(/C=N/n3cnnc3)o2)cc1	GDH-TPI counter 41
O=C(C[C@@H]1CC[C@@H]2[C@H](COC[C@H](O)CN2C(=O)Nc2ccc(C(F)(F)F)cc2)O1)NCC1CCCCC1	none (no result: Rv3671c protease, GDH-TPI counter, Mtb FBA inh, FadD28 FP inh)
COc1ccc(CN(C)C[C@H]2OCCCC[C@H](C)Oc3ccc(NC(=O)c4ccncc4)cc3C(=O)N([C@H](C)CO)C[C@@H]2C)cc1	none (no result: Rv3671c protease, GDH-TPI counter, Mtb FBA inh, FadD28 FP inh)
CCCCC1(C)OC(=O)C(=Cc2ccc(N(C)C)cc2)C(=O)O1 (stereo unspecified)	GDH-TPI counter 40
Cc1cc(NCCCOC(C)C)n2c(nc3ccccc32)c1C#N	Mtb FBA inh 190
Cc1cc(O)c(C(C)C)cc1N=Cc1ccc(N(C)C)cc1	GDH-TPI counter 46 (no result: Rv3671c protease, BioA inh)
CCC(=O)Nc1ccc2c(c1)C(=O)N(C)C[C@@H](OC)[C@H](C)CN(C(=O)Nc1ccccc1F)[C@H](C)CO2	none (no result: Rv3671c protease, GDH-TPI counter, Mtb FBA inh, FadD28 FP inh)
CCc1nnc(NS(=O)(=O)c2ccc(NC(=S)NC(=O)/C=C/c3ccc(C(C)C)cc3)cc2)s1	GDH-TPI counter 32 (no result: BioA inh)
CC(O)CNc1cc(N)c([N+](=O)[O-])cc1[N+](=O)[O-] (stereo unspecified)	GDH-TPI counter 43 (no result: BioA inh)
O=C(NNC1=Nc2ccccc2SC1)c1ccc(Cl)cc1	GDH-TPI counter 38
CCN(CC)C(=O)COc1ccc2oc(-c3ccco3)cc(=O)c2c1	Mtb FBA inh 134 (no result: BioA inh)
O=[N+]([O-])c1ccc(O)c(C=NNc2ccc(S(=O)(=O)O)cc2)c1	GDH-TPI counter 51.8 (no result: Rv3671c protease, FadD28 FP inh)
O=C(OCC(=O)c1c[nH]c2ccccc12)c1cccc(S(=O)(=O)N2CCCCCC2)c1	none
Fc1ccccc1N1CC(c2ccccc2)C(c2cccs2)=N1 (stereo unspecified)	Mtb FBA inh 161
CO[C@H]1CN(C)C(=O)c2ccc(NC(=O)Nc3ccccc3F)cc2OC[C@@H](C)N(CC2CC2)C[C@H]1C	none (no result: Rv3671c protease, GDH-TPI counter, Mtb FBA inh, FadD28 FP inh)
C[C@@H]1CN([C@H](C)CO)C(=O)Cc2cc(NC(=O)Cc3ccccc3)ccc2O[C@H]1CN(C)S(=O)(=O)c1ccccc1	none (no result: Rv3671c protease, GDH-TPI counter, Mtb FBA inh, FadD28 FP inh)
CCn1c(NC(=O)c2cccs2)nc2ccccc21	GDH-TPI counter 36
COc1ccc(C(=O)Nc2nnc(-c3ccco3)s2)cc1	GDH-TPI counter 46
Cc1ccc(NC(=O)CN2C(=O)N/C(=C\c3ccco3)C2=O)cc1	GDH-TPI counter 34
Cc1ccsc1/C=N/NC(=O)c1ccc(Cn2cc(Br)cn2)o1	GDH-TPI counter 35 (no result: BioA inh)
CO[C@@H]1CN(C)C(=O)c2ccc(NC(=O)c3cc(C)on3)cc2OC[C@H](C)N(C(=O)C2CC2)C[C@@H]1C	none (no result: Rv3671c protease, GDH-TPI counter, Mtb FBA inh, FadD28 FP inh)
CCOC(=O)C1=C(CSc2nc(CC)c(C)cc2C#N)OC(N)=C(C#N)C1c1ccccc1 (stereo unspecified)	none
COc1cc(/C=C2/SC(=O)NC2=O)ccc1OCc1ccccc1	GDH-TPI counter 43
CC(=O)c1ccc2c(c1)C1C=CCC1C(C(=O)O)N2 (stereo unspecified)	FadD28 FP inh 40 (no result: Rv3671c protease, BioA inh)
Cc1c(Cc2ccccc2)c(=O)oc2c(C)c(OCC(=O)NCc3ccccn3)ccc12	none
COc1ccc(/C=N/NC2=NS(=O)(=O)c3ccccc32)cc1OC	GDH-TPI counter 34.9
CCCCOc1ccc(C(=O)N/C(=C/C=C/c2ccccc2)C(=O)NCCO)cc1	GDH-TPI counter 31.1
